According to PubChem BioAssay AID540303 (National Center for Advancing Translational Sciences (NCATS), 2011):
About 1,000 (0.3%) of roughly 330,000 compounds were called active. Another 3% or so got no clear call; they are omitted. This excerpt belongs to a sample that is enriched for actives. Unmarked numbers belong to inactive results. The call rests on the fitted dose curve; in most records, active means well fitted inhibition curve with a large enough effect; inconclusive means small, poorly fitted or top-dose-only effect; inactive means no such curve, though single readings can be large or run the other way; tested in mouse RAW 264.7 cells.

experiment: qHTS for Inhibitors of Cell Surface uPA Generation; conditions: cell surface uPA generation assay; series mostly up to 38.3 µM; activity change, negative = inhibition: at the top concentration; further: nearly all actives have a fitted effect of over 55% in size
Description: The overall objective of this project is to perform a quantitative high throughput screen (qHTS) to identify novel compounds that inhibit the generation of cell surface urokinase activity. The urokinase plasminogen activator (uPA) is one of the two primary endogenous systems that mediate plasminogen activation into plasmin. Members of this system, including uPA and its receptor (uPAR), are overexpressed in several malignant tumors. This system plays a major role in adhesion, migration, invasion and metastasis of cancer cells. Small molecule inhibitors of the uPA system will serve as probes to understand the molecular mechanisms of the uPA cascade and better understanding the microenvironmental circumstances that facilitate the activation of plasminogen by uPA, and finally may provide novel candidate agents for anticancer drug therapy.
[…] […] Upon inhibition of the uPA activation cascade, the subsequent cell surface uPA activity-dependent translocation of LF into the cytoplasm is inhibited. ATP-Lite is used to measure intracellular ATP concentrations, which remain increased if LF entry into the cytoplasm is inhibited. This validation assay was performed using a small set of validation compounds.
NIH Chemical Genomics Center [NCGC]
NIH Molecular Libraries Probe Centers Network [MLPCN]
Assay Submitter (PI): Thomas Bugge, National Institute of Dental and Craniofacial Research, NIH
Cultured RAW 264.7 were dispensed into 1536-well clear bottom, white walled tissue culture plates at a density of 4000 cells/well and were incubated overnight (12-16 h) at 37 C in a 5% CO2 incubator. Serially diluted compounds in 23 nl DMSO were added to cells. […] Compound and reagent-treated plates were incubated for 24 h at 37 C in a 5% CO2 incubator. Perkin Elmer ATPlitetrade mark 1 step (3 ul) was then added to each well. Luminescence was detected using a Perkin Elmer ViewLuxtrade mark plate reader.
1.Dispensing RAW 264.7 cells into 1536-well, white walled tissue culture plates at a density of 4000 cells/well (4 uL).
2.Incubation at 37 C in a 5% CO2 incubator overnight.
3.Serially diluting compounds (1:5 serial dilution; 0.0024 uM to […] final concentration) in 23 nl DMSO.
5.Incubating the compound and reagent-treated plates for 24 hours at 37 C in a 5% CO2 incubator.
6.Adding ATP-Lite (3 ul).
7.Reading plates by ViewLux with an exposure length of 5 seconds.
On the % scale 0 is the no-effect control and ±100 the full control effect; potency means the concentration at half of the fitted maximal effect.

SMILES	Potency	activity change, negative = inhibition [%]
CC1(c2cccc([N+](=O)[O-])c2)CC(C)(C)N(C(=O)c2ccccc2)c2ccccc21 (stereo not given)		52.7
CCOC(=O)C1(c2ccccc2)CCN(CC(O)c2ccc(NC(C)=O)cc2)CC1 (stereo not given)		-1.41
CCOc1ccc(-c2cc(C)[n+](CCN(CC)CC)c(-c3ccc(OCC)cc3)c2)cc1	3.55 µM (active)	
CC1CCCN1CCC(C(N)=O)(c1ccccc1)c1ccccc1 (stereo not given)		4.44
CC(=O)OC1C2(CC3N4C(=O)C5(CO)SSC4(CC31O)C(=O)N5C)OC(C)C(C)(C)C2=O (stereo not given)		-9.77
Cc1cc(C)c2c(c1)NP(=S)(c1ccccc1)N2 (stereo not given)		-3.79
CC12CCC3C(CCC4CC(=O)CCC43C)C1CC(=NO)C2=O (stereo not given)		-4.31
CC1C(=O)OC2CCN3CC=C(COC(=O)C(C)(O)C1(C)O)C23 (stereo not given)		-1.98
C=C(C)C1(CCCC)C(=O)NC(=S)NC1=O		2.2
CC1=CC(=Cc2sc3ccccc3[n+]2C)C=C(C)O1	5.01 µM (active)	
